Source: PubChem BioAssay (Center for Chemical Genomics, University of Michigan)
Most compounds without a hit are left out; they make up all but 0.93% or so of the library.
HIV TAR-Tat = HIV-1 TAR-Tat binding disruption | HIV-1 TAR RNA, Tat peptide displacement FRET; stronger effect = higher value | z-score (concentration not given with the values) | 100,000 compounds, 0.6% hits | AID 1259389; active = z-score of 3 or more in at least 2 runs
CDC25B CDK2 inh = human CDC25B-CDK2/CyclinA binding inhibition; P30305+P24941; HTRF CDC25B-CDK2/CyclinA binding, anti-His/anti-Flag; stronger effect = higher value; 94,000 compounds, 0.72% hits; z-score (concentration not given with the values); AID 1259370; in the data active = z-score above about 3.2
Active calls of the source: *.

`O=C(COc1ccc(Cl)cc1)Nc1ccc2nsnc2c1` gave HIV TAR-Tat 1.1 and CDC25B CDK2 inh -2.3.
O=c1cc(-c2ccccc2)oc2ccc(-c3nn[nH]n3)cc12 was read as CDC25B CDK2 inh -1.1.
For COC(=O)c1c(C(=O)OC)c2c3ccccc3ccn2c1C(=O)OC the results were CDC25B CDK2 inh -5.2.
`CCC(C(=O)Nc1cccc(Cl)c1)n1nc(C)c2sc3ccccc3c2c1=O` (stereo unspecified) gave HIV TAR-Tat 13* and CDC25B CDK2 inh 0.04.
For CCCC(=O)N1c2ccccc2C(=C2SC(C(=O)OC)=C(C(=O)OC)S2)C(=S)C1(C)C the results were HIV TAR-Tat 0.88 and CDC25B CDK2 inh -4.6.
For Cc1cc(C(=O)C(=O)Nc2nnc(-c3ccco3)s2)c(C)n1-c1ccccc1Cl the results were HIV TAR-Tat 33* and CDC25B CDK2 inh -1.1.
`Cc1cc(C(=O)C(=O)Nc2nncs2)c(C)n1-c1ccccc1` gave HIV TAR-Tat 6.9 and CDC25B CDK2 inh -2.4.
Screening O=C1CC(c2ccco2)Cc2[nH]c(=O)c(-c3nc(-c4cccc(Cl)c4)cs3)cc21 (stereo unspecified) returned HIV TAR-Tat 6.6 and CDC25B CDK2 inh 9.4.
Cc1cc(C)c(S(=O)(=O)Nc2cc(Br)c(O)c3ccccc23)c(C)c1 was read as CDC25B CDK2 inh 19*.
Screening CC(=O)Oc1ccc(OC(C)=O)c2c1C(=O)c1ccccc1C2=O returned CDC25B CDK2 inh 17*.
`CCOC(=O)c1ccc(N2CCCCC2)c(N)c1` gave CDC25B CDK2 inh -0.16.
`C=CCNc1nc2c3ccccc3n(C(C)=O)c2s1` gave HIV TAR-Tat 2.1 and CDC25B CDK2 inh -2.2.
Screening CCc1ccc(C(=O)CC2(O)C(=O)Nc3c(C)ccc(Cl)c32)cc1 (stereo unspecified) returned CDC25B CDK2 inh -0.01.
`O=C(CCc1nc(-c2ccco2)no1)Nc1ccncc1` gave HIV TAR-Tat 1.2 and CDC25B CDK2 inh 6.6.
`O=C(Cn1ncn2c(cc3ccccc32)c1=O)N1CCN(c2ccccn2)CC1` gave HIV TAR-Tat 0.17 and CDC25B CDK2 inh -0.88.
`CCCCSc1nc2c(c(=O)n1CC1CCCCC1)C1(CCCCC1)Cc1ccccc1-2` gave CDC25B CDK2 inh -1.8.
Screening CC(C)CCNC(=O)CCC(=O)N1CC(C)Sc2ccccc21 (stereo unspecified) returned HIV TAR-Tat 1.5.
COc1ccc(Cn2cc3c(-c4ccccc4)nnc-3c3cc4c(cc32)OCCO4)cc1 was read as HIV TAR-Tat -4.9 and CDC25B CDK2 inh 7.4*.
`O=C(O)C1=CC(=C(c2ccc(O)c(C(=O)O)c2)c2ccc(O)c(C(=O)O)c2)C=CC1=O` gave CDC25B CDK2 inh 11*.
Screening O=C1CC(c2ccccc2)=Nc2cccnc2N1 returned HIV TAR-Tat -2.3 and CDC25B CDK2 inh 2.6.
For Nc1ccc(N2CCn3c(nc4ccccc43)C2)cc1 the results were HIV TAR-Tat -1.7 and CDC25B CDK2 inh 13*.
Nc1ccc2nc(-c3ccc(Cl)cc3)[nH]c2c1 was read as HIV TAR-Tat 5.1* and CDC25B CDK2 inh -2.
`CCN1CCN(C(=O)CN2C(=O)c3ccccc3Sc3ncccc32)CC1` gave HIV TAR-Tat -0.09.
O=C(Nc1nn2c(-c3ccco3)nnc2s1)c1ccc(F)cc1 was read as HIV TAR-Tat 0.03 and CDC25B CDK2 inh -1.7.
`COc1ccc(NC(=O)CSc2ccsc2[N+](=O)[O-])cc1Cl` gave HIV TAR-Tat 10* and CDC25B CDK2 inh 3.
`CC(=O)c1c(C)nn2c3ccccc3n(CC(=O)O)c12` gave CDC25B CDK2 inh 2.1.
For COc1cc(-c2nc(-c3ccccc3)c(-c3ccccc3)[nH]2)ccc1O the results were CDC25B CDK2 inh -0.82.
O=c1c(O)c(-c2ccc(O)c(O)c2)oc2cc(O)ccc12 was read as HIV TAR-Tat 3.6.
For O=C(O)c1c[nH]c2ccc(S(=O)(=O)N3CCC(O)CC3)cc2c1=O the results were HIV TAR-Tat 0.26.
Screening FC(F)(F)C(=C(NC(=S)N1CCCCCC1)C(F)(F)C(F)(F)F)C(F)(F)F returned CDC25B CDK2 inh 5.7*.
CCC(C(=O)NC1CCCCC1C)n1nc(C)c2sc3ccccc3c2c1=O (stereo unspecified) was read as HIV TAR-Tat 2.9 and CDC25B CDK2 inh -1.1.
Screening CS(=O)(=O)Nc1nc2ccc(NC(=O)c3cc(-c4ccncc4)nc4ccccc34)cc2s1 returned HIV TAR-Tat 1.2.
COc1ccc(-c2cc(C3CCN(c4nc(N)c5cc(OC)c(OC)cc5n4)CC3)[nH]n2)cc1OC was read as CDC25B CDK2 inh 20*.
`Cc1nc2cc(Nc3nnc(-c4ccc(Cl)cc4)c4ccccc34)ccc2n1C` gave CDC25B CDK2 inh 14*.
For CC(=O)Nc1sc2c(c1C#N)CCCC2 the results were HIV TAR-Tat 0.23 and CDC25B CDK2 inh 0.23.
O=C(O)c1cc2ccccc2c(=O)[nH]1 was read as HIV TAR-Tat 1.9.
For Cc1cc(=O)n(Cc2cc(=O)n3ccccc3n2)c2c1c(C)nn2C the results were HIV TAR-Tat 1.6.
O=C(CN1C(=O)c2ccccc2S1(=O)=O)Nc1ccc(Br)cc1 was read as CDC25B CDK2 inh 0.1.
O=c1[nH]c2ccc(NCc3ccccn3)cc2[nH]1 was read as HIV TAR-Tat -6.5 and CDC25B CDK2 inh 13*.
CCCSc1ncccc1C(=O)NCc1ccc2c(c1)OCO2 was read as CDC25B CDK2 inh -0.28.
Screening COCc1nc2scc(-c3ccccc3)c2c(=O)[nH]1 returned HIV TAR-Tat -0.55 and CDC25B CDK2 inh -0.36.
Screening N#Cc1c(NC(=O)c2cc3ncc(Br)cn3n2)sc2c1CCCC2 returned HIV TAR-Tat 7.3* and CDC25B CDK2 inh 0.64.
Screening C=CCSc1ncc(CO)n1Cc1ccc(F)cc1 returned HIV TAR-Tat 0.91.
For CC1CC(C)CN(C(=O)CSC2=Nc3ccccc3C3=NC(Cc4c[nH]c5ccccc45)C(=O)N23)C1 (stereo unspecified) the results were HIV TAR-Tat 5.4*.
CC(=O)Nc1ccc2c(c1)nc1n2CCN(C(C)C)C1 was read as HIV TAR-Tat -7.6 and CDC25B CDK2 inh -0.16.
`Cc1ccc([C@H]2C(C#N)=C(N)Oc3cc(C)oc(=O)c32)o1` gave CDC25B CDK2 inh -0.62.
CCOc1ccc2nc(NC(=O)c3nn(-c4ccc(F)cc4)ccc3=O)sc2c1 was read as HIV TAR-Tat 0.93 and CDC25B CDK2 inh -1.1.
For COc1cc(C(=O)Nc2ccccc2C(=O)NCCc2ccccn2)cc(OC)c1OC the results were CDC25B CDK2 inh -1.5.
`Cc1cccc(Nc2nc(-c3ccc(O)c(O)c3)cs2)n1` gave HIV TAR-Tat 16* and CDC25B CDK2 inh -0.54.
`COc1cc(-c2oc3cc(O)cc(O)c3c(=O)c2O)ccc1O` gave HIV TAR-Tat 1.8.
Cc1c(C)n(-c2ccc(F)cc2)c2ncn3nc(-c4cccs4)nc3c12 was read as HIV TAR-Tat 0.66 and CDC25B CDK2 inh -0.33.
For CCOc1ccc2ncc(S(=O)(=O)c3ccccc3)c(N3CCCCC3)c2c1 the results were HIV TAR-Tat -0.35 and CDC25B CDK2 inh -0.61.
CSc1cccc(NC(=O)N2CCCN(c3nc4cc(F)ccc4n4cccc34)CC2)c1 was read as HIV TAR-Tat 0.75.
